Data: PubChem BioAssay (EPA / NIEHS)
Activity calls are given as the source filed them. How the source made its calls: active means hit-call score of the fitted dose curve at least 0.9, where 1 is the maximum; inactive means score below 0.9.

Test: ATG_PXRE_CIS: Attagene CIS-FACTORIAL HepG2 Assay for human Pregnane X Receptor Element (PXRE) (AID 2282957)
Settings: HepG2 Attagene CIS-FACTORIAL PXRE reporter, mRNA; actives raise or lower the signal
Description: ATG_CIS is a cell-based, multiplexed-readout assay that uses HepG2, a human liver cell line, with measurements taken at 24 hours after chemical dosing in a 24-well plate.ATG_PXRE_CIS is one of 52 assay component(s) measured or calculated from the ATG_CIS assay. It is designed to make measurements of mRNA induction, a form of inducible reporter, as detected with fluorescence intensity signals by Reverse transcription polymerase chain reaction (RT-PCR) and Capillary electrophoresis technology.Data from the assay component ATG_PXRE_CIS was analyzed into 1 assay endpoint. This assay endpoint, ATG_PXRE_CIS, was analyzed with bidirectional fitting relative to DMSO as the negative control and baseline of activity. Using a type of inducible reporter, measures of mRNA for gain or loss-of-signal activity can be used to understand the reporter gene at the transcription factor-level as they relate to the gene NR1I2. Furthermore, this assay endpoint can be referred to as a primary readout, because this assay has produced multiple assay endpoints where this one serves a reporter gene function. To generalize the intended target to other relatable targets, this assay endpoint is annotated to the nuclear receptor intended target family, where the subfamily is non-steroidal.
Human liver HepG2 cells are transiently transfected with multiple reporter transcription units (MRTUs) in 6-well plates using FuGene 6 reagent (Roche; 3 ml FuGene/1 mg DNA). The MRTU constructs are regulated by a cis-regulating element (promoter). […] A major difference between the CIS and TRANS system is that in CIS activities of endogenous TFs are measured, whereas the TRANS assay evaluates changes in activities of exogenous, chimeric NR-Gal4 proteins. […] At the end of 24 hour incubation, total RNA was isolated using TriZol reagent (Invitrogen). The isolated RNA is then reverse-transcribed using oligo(dT) primer and Mo-MLV reverse transcriptase (Invitrogen) with DNAse I (Ambion) treatment for 30 min. The one-tenth of the produced cDNA was amplified by PCR using Taq DNA polymerase (Invitrogen) and two reporter sequence-specific primers. The PCR products were fluorescently labeled by primer extension with 6-arboxyfluorescein (6-FAM) 5'-labeled reporter sequence-specific primer (2 min at 95 C, 20 s at 68 C and 10 min at 72 C) and these products were digested with 5U of HpaI (New England Biolabs) for 2h at 37 C. The fragments were purified using Qiaquick PCR columns (Qiagen), analyzed on an ABI 3130xL genetic analyzer (Applied Biosystems) with peak positions identified by using a set of X-rhodamine (ROX)-labeled MapMarker1000 molecular weight standards (BioVentures). The raw capillary electrophoresis data was processed using Attagraph software (Attagene).

| Structure (SMILES) | AC50 | outcome |
| --- | --- | --- |
| CC1COc2ccccc2N1C(=O)C(Cl)Cl (stereo not given) | 26.6 µM (active) |  |
| NCCCCCCN |  | inactive |
| CC(C)[C@@H]1CC[C@@H](C)CC1=O |  | inactive |
| Nc1cc([N+](=O)[O-])ccc1Cl |  | inactive |
| CCCC1CCC(=O)O1 (stereo not given) |  | inactive |
| O=c1[nH]nnc2ccccc12 |  | inactive |
| O=C(O)c1cccc([N+](=O)[O-])c1 |  | inactive |
| COCCOCCOCCOCCOCCO |  | inactive |
| O=C(O)c1cn(C2CC2)c2cc(N3CCNCC3)c(F)cc2c1=O |  | inactive |
| CC(=O)OCC=Cc1ccccc1 | 32.1 µM (active) |  |
| C=C[C@@H](C)CCC=C(C)C |  | inactive |
| C=C[Si](OCC)(OCC)OCC | 5.48 µM (active) |  |
| Cc1ccc(C=O)s1 | 35.7 µM (active) |  |
| CCCCCCCCCCCCCCCC(=O)OC[C@H](O)[C@H]1OC(=O)C(O)=C1O | 38.2 µM (active) |  |
| CCCCCOC(=O)CCC |  | inactive |
| OCc1cccnc1 |  | inactive |
| O=S(=O)(O)c1cccc2c(S(=O)(=O)O)cccc12 |  | inactive |
| C=C(C)C1CCC(C)CC1O (stereo not given) |  | inactive |
| CCCC(=O)c1cc(O)c(O)cc1O |  | inactive |
| CN1Cc2c(N)cccc2C(c2ccccc2)C1 (stereo not given) | 6.9 µM (active) |  |

| Structure (SMILES) | AC50 | outcome |
| --- | --- | --- |
| CC(C)=CCC[C@](C)(O)[C@@H]1CC=C(C)CC1 | 11.1 µM (active) |  |
| CC(C)(C)C(=O)c1ccccc1 | 53 µM (active) |  |
| COCCCOc1ccnc(CS(=O)c2nc3ccccc3[nH]2)c1C (stereo not given) | 6.74 µM (active) |  |
| O=C(Cl)c1cccc(C(=O)Cl)c1 | 27.5 µM (active) |  |
| CO[Si](C)(OC)c1ccccc1 | 2.95 µM (active) |  |
| CCCCNC(=O)NS(=O)(=O)c1ccc(N)cc1 |  | inactive |
| CC(CCO)CCCC(C)(C)O (stereo not given) |  | inactive |
| CCC(=O)/C=C/C1C(C)=CCCC1(C)C (stereo not given) | 4.76 µM (active) |  |
| C=C(C)[C@@H]1CCC2=CC(=O)C[C@@H](C)[C@]2(C)C1 | 2.33 µM (active) |  |
| Cc1ccc(C(=O)c2cc(O)c(O)c([N+](=O)[O-])c2)cc1 | 27.5 µM (active) |  |
| Nc1ccc(S(=O)(=O)O)c(N)c1 |  | inactive |
| CC(C)(N)CO |  | inactive |
| O=C(O)c1cn(-c2ccc(F)cc2)c2cc(N3CCNCC3)c(F)cc2c1=O |  | inactive |
| Cc1ccc(C(=O)O)o1 |  | inactive |
| O=Cc1ccc(F)cc1 |  | inactive |
| CCCCCCCCCCCCOCCO |  | inactive |
| COc1ccc(NC(=O)CC(C)=O)cc1 |  | inactive |
| Cc1ccc(S)cc1 |  | inactive |
| CCCC(=O)OCCC(C)CCC=C(C)C (stereo not given) | 56.1 µM (active) |  |
| O=C(Oc1ccccc1)c1ccc(O)cc1 |  | inactive |
